Reference: PubChem BioAssay
Calls of active or inactive are those of the source.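 The calls were made as follows, unless noted: active = primary screen hit whose fluorescence ratio, in both repeats, exceeds the weak agonist control mean by 3 SD; inactive = the rest.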

tested on: transient receptor potential cation channel C4 beta (TRPC4), mouse; experiment: activators of mouse TRPC4 channel, confirmation, cell-based, second round, Fluo4, HEK293 TRPC4beta/mu-opioid, 1 µM (AID 2461;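 active = primary screen active and over 50% activation in each of two duplicate runs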;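 as to activation: 0% = wells without test compound as baseline of integrated fluorescence ratio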); conditions: Fluo4 calcium fluorescence, at 1 µM; stronger effect = higher value

Question: For O=C(NC(=S)NNC(=O)[C@H]1C[C@@H]1c1ccccc1)c1cccc(F)c1, which outcome is on record?
Answer: The outcome was “inactive”.

Question: For NCCCn1c(C(=O)c2cc(Cl)c(N)c(Cl)c2)c2ccccc2[n+]1[O-], which activation is on record?
Answer: The activation was 103% (active).

Question: How did the outcome turn out when COC(=O)c1ccccc1N=Nc1c(N)[nH][nH]c1=O was run?
Answer: The outcome was “inactive”.

Question: O=C(CNS(=O)(=O)c1ccc2ccccc2c1)NCCc1ccccn1 was tested. Which outcome did it give?
Answer: Its outcome is “inactive”.

Question: Which outcome does the source give for CC(c1cccnc1)N(CCN(C)C)C(=O)Nc1ccc(Cl)c(Cl)c1 (stereo not drawn) here?
Answer: The outcome was “inactive”.

Question: Which outcome does the source give for Cc1ccc(C(=O)NC(=S)NNC(=O)c2ccccc2)cc1 here?
Answer: The outcome was “inactive”.

Question: For C=CCn1c(CCNC(=O)c2ccco2)nc2ccccc21, which activation is on record?
Answer: The activation was 70% (active).

Question: How did the activation turn out when CCOC(=O)[C@@H]1CCNC[C@@H]1c1ccccc1 was run?
Answer: Its activation is 83% (active).

Question: With Cc1sc2nc(CSc3ccccc3)nc(NCCN(C)C)c2c1C as the molecule, how does the outcome read?
Answer: Its outcome is “inactive”.

Question: Which outcome does the source give for O=C(NCCc1cccc(Cl)c1)c1ccc(OC2CCN(Cc3ccccn3)CC2)cc1 here?
Answer: The outcome was “inactive”.

Question: With CCOC(=O)C1(CCCc2ccccc2)CCN(Cc2cn(CC)nc2C)CC1 as the molecule, how does the activation read?
Answer: Its activation is 76% (active).

Question: With CCCN(CCC)CCCNC(=O)C1CCN(S(=O)(=O)c2cccc3nsnc23)CC1 as the molecule, how does the activation read?
Answer: Its activation is 95% (active).

Question: Which outcome does the source give for CCN1C(=O)c2cccc3c(S(=O)(=O)Nc4ccccc4OC)ccc1c23 here?
Answer: The outcome was “inactive”.

Question: With CCCN(CCC)CCCNC(=O)C1CCC(CNS(=O)(=O)c2cccc3nsnc23)CC1 (stereo not drawn) as the molecule, how does the activation read?
Answer: Its activation is 52% (active).

Question: Which outcome does the source give for CCN1CCN(c2ccc(S(=O)(=O)N3CCCCC3)cc2NC(=O)C(C)Oc2ccc(F)cc2)CC1 (stereo not drawn) here?
Answer: Its outcome is “inactive”.

Question: For O=C(Nc1nnc(-c2ccccc2Cl)o1)c1nc2ccccc2s1, which outcome is on record?
Answer: Its outcome is “inactive”.

Question: Which outcome does the source give for COc1ccc(-c2nn(-c3ccccc3)cc2CNCc2cccnc2)c(F)c1 here?
Answer: Its outcome is “inactive”.

Question: How did the outcome turn out when Cc1ccc2oc(=O)c3cnn(CC(=O)NC4CCN(Cc5ccccc5)CC4)c3c2c1 was run?
Answer: Its outcome is “inactive”.

Question: CCCCC(=O)NNC(=S)NC(=O)c1ccc(C)cc1 was tested. Which outcome did it give?
Answer: The outcome was “inactive”.

Question: With COc1cc(/C=C/C(=O)c2ccc3c(c2)OCO3)cc(Cl)c1O as the molecule, how does the outcome read?
Answer: Its outcome is “inactive”.

Question: CN(C)C(CNC(=O)C1CC(=O)N(Cc2ccccc2)C1)c1ccccc1 (stereo not drawn) was tested. Which outcome did it give?
Answer: Its outcome is “inactive”.

Question: Cc1ccccc1OCC(=O)NNC(=S)NC(=O)c1ccco1 was tested. Which outcome did it give?
Answer: The outcome was “inactive”.

Question: Which outcome does the source give for O=C(CCc1ccccc1)NNC(=S)NC(=O)c1ccc(Cl)cc1 here?
Answer: Its outcome is “inactive”.

Question: CN(CCOc1ccc(Cl)cc1)CC(O)c1ccccc1 (stereo not drawn) was tested. Which outcome did it give?
Answer: The outcome was “inactive”.

Question: For Cc1onc(-c2ccccc2)c1C(=O)NC(=S)NNC(=O)c1ccco1, which outcome is on record?
Answer: The outcome was “inactive”.

Question: CC(NCCC1(Cc2ccccc2Cl)CCOC(C)(C)C1)c1cccs1 (stereo not drawn) was tested. Which outcome did it give?
Answer: Its outcome is “inactive”.

Question: For CN(C)C(CNC(=S)Nc1ccc(F)cc1)c1cccnc1 (stereo not drawn), which activation is on record?
Answer: Its activation is 82% (active).

Question: How did the outcome turn out when O=C(COc1ccccc1)NNC(=S)NC(=O)c1ccc(Cl)cc1Cl was run?
Answer: The outcome was “inactive”.

Question: Which outcome does the source give for CCN1CCN(c2c(S(=O)(=O)c3ccc(C)c(C)c3)cnc3ccc(F)cc23)CC1 here?
Answer: The outcome was “inactive”.

Question: How did the outcome turn out when COc1ccc(C(CNC(=O)c2cccc(NS(=O)(=O)c3ccc(C)c(F)c3)c2)N(C)C)cc1 (stereo not drawn) was run?
Answer: The outcome was “inactive”.

Question: CCOC(=O)C1(CCOc2ccccc2)CCN(Cc2cnc(C)s2)CC1 was tested. Which outcome did it give?
Answer: The outcome was “inactive”.

Question: With COc1ccc(/C=C/CN2CCCC(C(=O)c3ccc(OC)c(F)c3)C2)cc1 (stereo not drawn) as the molecule, how does the outcome read?
Answer: The outcome was “inactive”.

Question: Which outcome does the source give for O=S(=O)(c1ccc(Cl)cc1)N1CCN2CCCC2C1 (stereo not drawn) here?
Answer: The outcome was “inactive”.

Question: For OC(CNC1CCCc2ccccc21)COc1ccc2ccccc2c1 (stereo not drawn), which outcome is on record?
Answer: Its outcome is “inactive”.

Question: Which outcome does the source give for Cc1ccc2[nH]c3c(=O)n(CCc4cnc[nH]4)cnc3c2c1 here?
Answer: Its outcome is “inactive”.

Question: With Cc1ccn2cc(CCNC(=O)C3CC=CCC3C(=O)O)nc2c1 (stereo not drawn) as the molecule, how does the outcome read?
Answer: The outcome was “inactive”.

Question: How did the activation turn out when CCOC(=O)C1(CCOc2ccccc2)CCN(Cc2ccc(OC)c(O)c2)CC1 was run?
Answer: Its activation is 80% (active).

Question: How did the outcome turn out when Cc1cc(OCCCn2ccnc2)cc(C)c1Cl was run?
Answer: Its outcome is “inactive”.

Question: CCn1cc(CN2CCCC(C(=O)Nc3ccc(-c4nc5ccccc5[nH]4)cc3)C2)c(C)n1 (stereo not drawn) was tested. Which activation did it give?
Answer: Its activation is 116% (active).

tested on: TRPC4 (transient receptor potential cation channel C4 beta), mouse; experiment: positive allosteric modulators of mouse TRPC4, confirmation, cell-based, second round, Fluo-4, HEK293 TRPC4beta/mu-opioid, 1 µM (AID 2554); conditions: DAMGO EC20, Fluo-4 calcium flux, at 1 µM; stronger effect = higher value

Question: Which outcome does the source give for O=C(NC(=S)NNC(=O)[C@H]1C[C@@H]1c1ccccc1)c1cccc(F)c1 here?
Answer: The outcome was “inactive”.

Question: With NCCCn1c(C(=O)c2cc(Cl)c(N)c(Cl)c2)c2ccccc2[n+]1[O-] as the molecule, how does the outcome read?
Answer: The outcome was “inactive”.

Question: Which potentiation does the source give for COC(=O)c1ccccc1N=Nc1c(N)[nH][nH]c1=O here?
Answer: Its potentiation is 69% (active).

Question: O=C(CNS(=O)(=O)c1ccc2ccccc2c1)NCCc1ccccn1 was tested. Which outcome did it give?
Answer: The outcome was “inactive”.

Question: With CC(c1cccnc1)N(CCN(C)C)C(=O)Nc1ccc(Cl)c(Cl)c1 (stereo not drawn) as the molecule, how does the outcome read?
Answer: Its outcome is “inactive”.

Question: With Cc1ccc(C(=O)NC(=S)NNC(=O)c2ccccc2)cc1 as the molecule, how does the outcome read?
Answer: The outcome was “inactive”.

Question: How did the outcome turn out when C=CCn1c(CCNC(=O)c2ccco2)nc2ccccc21 was run?
Answer: The outcome was “inactive”.

Question: For CCOC(=O)[C@@H]1CCNC[C@@H]1c1ccccc1, which outcome is on record?
Answer: The outcome was “inactive”.

Question: How did the outcome turn out when Cc1sc2nc(CSc3ccccc3)nc(NCCN(C)C)c2c1C was run?
Answer: Its outcome is “inactive”.

Question: For O=C(NCCc1cccc(Cl)c1)c1ccc(OC2CCN(Cc3ccccn3)CC2)cc1, which outcome is on record?
Answer: The outcome was “inactive”.

Question: For CCOC(=O)C1(CCCc2ccccc2)CCN(Cc2cn(CC)nc2C)CC1, which outcome is on record?
Answer: Its outcome is “inactive”.

Question: For CCCN(CCC)CCCNC(=O)C1CCN(S(=O)(=O)c2cccc3nsnc23)CC1, which outcome is on record?
Answer: The outcome was “inactive”.

Question: Which outcome does the source give for CCN1C(=O)c2cccc3c(S(=O)(=O)Nc4ccccc4OC)ccc1c23 here?
Answer: The outcome was “inactive”.

Question: Which outcome does the source give for CCCN(CCC)CCCNC(=O)C1CCC(CNS(=O)(=O)c2cccc3nsnc23)CC1 (stereo not drawn) here?
Answer: The outcome was “inactive”.

Question: For CCN1CCN(c2ccc(S(=O)(=O)N3CCCCC3)cc2NC(=O)C(C)Oc2ccc(F)cc2)CC1 (stereo not drawn), which outcome is on record?
Answer: The outcome was “inactive”.

Question: How did the outcome turn out when O=C(Nc1nnc(-c2ccccc2Cl)o1)c1nc2ccccc2s1 was run?
Answer: Its outcome is “inactive”.

Question: With COc1ccc(-c2nn(-c3ccccc3)cc2CNCc2cccnc2)c(F)c1 as the molecule, how does the outcome read?
Answer: Its outcome is “inactive”.

Question: For Cc1ccc2oc(=O)c3cnn(CC(=O)NC4CCN(Cc5ccccc5)CC4)c3c2c1, which outcome is on record?
Answer: The outcome was “inactive”.

Question: For CCCCC(=O)NNC(=S)NC(=O)c1ccc(C)cc1, which outcome is on record?
Answer: Its outcome is “inactive”.

Question: Which outcome does the source give for COc1cc(/C=C/C(=O)c2ccc3c(c2)OCO3)cc(Cl)c1O here?
Answer: Its outcome is “inactive”.

Question: How did the outcome turn out when CN(C)C(CNC(=O)C1CC(=O)N(Cc2ccccc2)C1)c1ccccc1 (stereo not drawn) was run?
Answer: Its outcome is “inactive”.

Question: How did the outcome turn out when Cc1ccccc1OCC(=O)NNC(=S)NC(=O)c1ccco1 was run?
Answer: The outcome was “inactive”.

Question: With O=C(CCc1ccccc1)NNC(=S)NC(=O)c1ccc(Cl)cc1 as the molecule, how does the outcome read?
Answer: The outcome was “inactive”.

Question: For CN(CCOc1ccc(Cl)cc1)CC(O)c1ccccc1 (stereo not drawn), which outcome is on record?
Answer: The outcome was “inactive”.

Question: For Cc1onc(-c2ccccc2)c1C(=O)NC(=S)NNC(=O)c1ccco1, which outcome is on record?
Answer: Its outcome is “inactive”.

Question: Which outcome does the source give for CC(NCCC1(Cc2ccccc2Cl)CCOC(C)(C)C1)c1cccs1 (stereo not drawn) here?
Answer: The outcome was “inactive”.

Question: With CN(C)C(CNC(=S)Nc1ccc(F)cc1)c1cccnc1 (stereo not drawn) as the molecule, how does the outcome read?
Answer: The outcome was “inactive”.

Question: Which outcome does the source give for O=C(COc1ccccc1)NNC(=S)NC(=O)c1ccc(Cl)cc1Cl here?
Answer: The outcome was “inactive”.

Question: For CCN1CCN(c2c(S(=O)(=O)c3ccc(C)c(C)c3)cnc3ccc(F)cc23)CC1, which outcome is on record?
Answer: Its outcome is “inactive”.

Question: For COc1ccc(C(CNC(=O)c2cccc(NS(=O)(=O)c3ccc(C)c(F)c3)c2)N(C)C)cc1 (stereo not drawn), which outcome is on record?
Answer: Its outcome is “inactive”.

Question: With CCOC(=O)C1(CCOc2ccccc2)CCN(Cc2cnc(C)s2)CC1 as the molecule, how does the outcome read?
Answer: The outcome was “inactive”.

Question: How did the outcome turn out when COc1ccc(/C=C/CN2CCCC(C(=O)c3ccc(OC)c(F)c3)C2)cc1 (stereo not drawn) was run?
Answer: The outcome was “inactive”.

Question: Which outcome does the source give for O=S(=O)(c1ccc(Cl)cc1)N1CCN2CCCC2C1 (stereo not drawn) here?
Answer: Its outcome is “inactive”.

Question: For OC(CNC1CCCc2ccccc21)COc1ccc2ccccc2c1 (stereo not drawn), which outcome is on record?
Answer: The outcome was “inactive”.

Question: For Cc1ccc2[nH]c3c(=O)n(CCc4cnc[nH]4)cnc3c2c1, which outcome is on record?
Answer: The outcome was “inactive”.

Question: Which outcome does the source give for Cc1ccn2cc(CCNC(=O)C3CC=CCC3C(=O)O)nc2c1 (stereo not drawn) here?
Answer: Its outcome is “inactive”.

Question: Which outcome does the source give for CCOC(=O)C1(CCOc2ccccc2)CCN(Cc2ccc(OC)c(O)c2)CC1 here?
Answer: The outcome was “inactive”.

Question: With Cc1cc(OCCCn2ccnc2)cc(C)c1Cl as the molecule, how does the outcome read?
Answer: The outcome was “inactive”.

Question: CCn1cc(CN2CCCC(C(=O)Nc3ccc(-c4nc5ccccc5[nH]4)cc3)C2)c(C)n1 (stereo not drawn) was tested. Which outcome did it give?
Answer: Its outcome is “inactive”.
